Source: PubChem BioAssay AID504467 (National Center for Advancing Translational Sciences (NCATS), 2011)
The campaign covered roughly 330,000 compounds. About 7,700 (2.3%) were called active. A call without a number means that no potency is given here. Not shown: some 26% with an inconclusive outcome. Calls come from the whole dose curve; as a rule, active = well fitted inhibition curve with a large enough effect; inconclusive = small, poorly fitted or top-dose-only effect, or effect the other way; inactive = flat fitted curve, though single readings scatter. For the sample, actives were picked, then their nearest neighbours and some compounds at random.

assay: qHTS screen for small molecules that inhibit ELG1-dependent DNA repair in human embryonic kidney (HEK293T) cells expressing luciferase-tagged ELG1; settings: HEK293T ELG1-luciferase reporter, luminescence, 16 h, DNA damage induced by 5-fluorouridine; series mostly up to 46.1 µM; note: nearly all actives have a fitted effect of over 55% in size
How it was run: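 Reporter activity after DNA damage by 5-fluorouridine is monitored. Compound-treated cells incubate 16 hr at 37 °C, then ONE-Glo is added for 30 min before luminescence reading.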
Potency is the fitted concentration of half-maximal effect.

Compound	Potency
Cc1nc2sc(C(=O)c3ccccc3)c(N)c2c2c1CCCC2	inactive
CCN(CC(=O)Nc1cc(Cl)ccc1C)C(=O)CSCc1ccccc1	inactive
COc1ccccc1NC(=O)C1=C(C)NC2=C(C(=O)CCC2)C1c1ccc(C)o1 (configuration not stated)	inactive
Cc1ccc(C(=O)NC23CC4CC(CC(C4)C2)C3)c(Cl)c1	inactive
COc1ccc(NS(=O)(=O)c2ccc(N3CCOCC3)c(NC(=O)c3ccccc3Br)c2)cc1	inactive
CN(C)C(CNC(=O)c1cccc(S(=O)(=O)Nc2ccc(Br)cc2)c1)c1ccco1 (configuration not stated)	inactive
COc1ccccc1N(C)C(=O)c1cc(S(=O)(=O)N2CCc3ccccc32)cn1C	inactive
Cc1cccc(N(Cc2ccccc2)C(=O)c2cc(S(=O)(=O)N3CCOCC3)ccc2F)c1	inactive
O=C(Nc1ccc(F)cc1)N1CCCC(c2nc3c(nnn3Cc3ccccc3Cl)c(=O)[nH]2)C1 (configuration not stated)	inactive
COc1ccc(CCN(C(=O)COc2ccccc2)c2nc(-c3ccccc3)cs2)cc1OC	23.1 µM (active)
O=C(CSc1ncn[nH]1)Nc1ccc(Br)cc1Br	inactive
COc1cc(NC(=O)COC(=O)c2cc(S(=O)(=O)N3CCOCC3)ccc2F)cc(OC)c1	inactive
COc1ccc(NC(=O)CN2C(=O)C(c3ccccc3)=NC23CCCCCC3)cc1OC	23.1 µM (active)
O=C(COC(=O)c1ccncc1)Nc1ccc2c(c1)OCO2	inactive
COc1ccc2[nH]c3c(c2c1)CCN1C(=O)C(CC(=O)NCCc2ccccn2)C[C@H](C(=O)N2CCOCC2)[C@@]31C (some centres not stated)	inactive
O=C(NCCc1ccccn1)c1cc(-c2ccc(Cl)cc2)nc2ccccc12	23.1 µM (active)
COc1ccc(CCN(C)C(=O)C2CCCN(Cc3ccc(OC)c(OC)c3)C2)cc1OC (configuration not stated)	inactive
O=C(Nc1cccc(Cl)c1N1CCOCC1)c1cccnc1	inactive
COc1ccc(C(=O)O)cc1S(=O)(=O)NC1CCN(Cc2ccccc2)CC1	inactive
COc1ccc(OCC(=O)Nc2ccc(NC(=O)c3ccco3)c(C)c2)cc1	inactive
Cc1ccc(-n2nc3c(=O)n(C(C)C(=O)NCc4ccc5c(c4)OCO5)nc(C)c3c2C)cc1 (configuration not stated)	inactive
COc1ccc(Cc2nnc(N/N=C/c3ccccc3O)[nH]c2=O)cc1OC	4.11 µM (active)
Cc1cccc(C(=O)NCC(=O)OCC(=O)N2CC3(C)CC2CC(C)(C)C3)c1 (configuration not stated)	inactive
COc1cc(N)c(Cl)cc1C(=O)OCC(=O)c1ccc2c(c1)NC(=O)CO2	3.66 µM (active)
Cc1ccc(OCC(=O)Nc2ccc(N3CCN(C(=O)c4ccco4)CC3)cc2)c(C)c1	10.3 µM (active)

Compound	Potency
CC(NCC(=O)Nc1cc(Cl)cc(Cl)c1)c1ccccc1 (configuration not stated)	inactive
CC(C)CC1NC(=O)c2cc(Cl)ccc2-n2c1nc1ccccc1c2=O (configuration not stated)	inactive
O=C1c2ccccc2[C@@H]2C[C@@H](O)[C@H](Nc3ccccc3Cl)CCN12	inactive
COc1ccc(S(=O)(=O)N(C)C[C@H]2Oc3c(NC(=O)Nc4ccc5c(c4)OCO5)cccc3C(=O)N([C@H](C)CO)C[C@@H]2C)cc1	11.6 µM (active)
Cc1ccc(C(=O)C[n+]2cc(-c3ccccc3)n3c2CCCCC3)cc1	inactive
CCOc1ccccc1-c1cc(C(=O)N2CCOCC2)c2ccccc2n1	inactive
Cc1nc2ccccc2c2oc(C(=O)NCCCN3CCC(C)CC3)cc12	inactive
CCOC(=O)C1CCN(c2ncnc3c2c(-c2ccccc2)cn3-c2ccc(C)cc2)CC1	14.6 µM (active)
CCC(C)N(C(=O)CSc1ncnc2c1cnn2-c1ccccc1)C1CCS(=O)(=O)C1 (configuration not stated)	inactive
COc1cccc(CCNC(=O)c2cccc(NC(=O)C3=C(C)OCCS3)c2)c1	20.6 µM (active)
COc1ccc(C(C(=O)NC2CCCC2)N(CCCO)C(=O)Cn2nnc(-c3ccc(C)o3)n2)cc1 (configuration not stated)	inactive
COc1ccc(CNC(=O)/C(C#N)=C/c2cccc(OC)c2OC)cc1	inactive
COc1ccc(N2CCN(C(=O)Cn3cnc4sc(C)c(S(=O)(=O)N5CCOCC5)c4c3=O)CC2)cc1	inactive
O=S1(=O)CCOC[C@H](CC2CCCCC2)N1Cc1ccc(F)cc1	inactive
O=C1C=CN2CCCC2CC1 (configuration not stated)	inactive
CC1Cc2ccccc2N1S(=O)(=O)c1cccc(C(=O)NCC(c2ccco2)N2CCCC2)c1 (configuration not stated)	inactive
COc1ccc(OCCCON2C(=O)c3ccccc3C2=O)cc1	inactive
COc1ccc(C)cc1NC(=O)CN(C)S(=O)(=O)c1ccc2c(c1)n(C)c(=O)c(=O)n2C	inactive
O=c1ccc2cc(S(=O)(=O)Nc3ccccc3F)ccc2o1	inactive
CCOC(=O)c1c(-c2ccc(-c3ccccc3)cc2)csc1NC(=O)CCC(=O)O	inactive
COc1ccc(-c2cc(C(F)(F)F)nc(S(C)(=O)=O)n2)cc1OC	20.6 µM (active)
COc1ccc(NC(=O)C2CCC(CNC(=O)[C@@H]3Cc4ccccc4CN3)CC2)cc1 (some centres not stated)	inactive
CCCCC(C(=O)OCC(=O)c1ccc(OC)cc1)N1C(=O)c2ccccc2C1=O (configuration not stated)	inactive
Cc1nc2ccccc2c(=O)n1Cc1ccc([N+](=O)[O-])cc1	inactive
COc1ccc(CC(=O)Nc2nc(-c3ccc(F)c(F)c3)cs2)cc1OC	inactive

Compound	Potency
CCc1ccc2[nH]c(=O)c(Cc3ccccc3)c(O)c2c1	inactive
COc1cccc(C(=O)Nc2nnc(S(=O)(=O)N3CCOCC3)s2)c1	inactive
COc1ccc(-c2c(C)cc3oc(=O)cc(-c4ccccc4)c3c2C)cc1OC	inactive
CN(C)CCCNC(=O)c1ccc2[nH]c3ccccc3c2c1	inactive
COc1ccc(C(=O)N2CCCCC2C(=O)Nc2ccc(-n3nc(C)cc3C)cc2)o1 (configuration not stated)	inactive
NS(=O)(=O)c1ccc(CCNc2nc(C(F)(F)F)nc3ccccc23)cc1	11.6 µM (active)
CCOc1ccc(OCC)c(NC(=O)CN(C)S(=O)(=O)c2cccc3nsnc23)c1	16.4 µM (active)
O=C(NCC(c1ccco1)N1CCc2ccccc21)c1cccc(F)c1 (configuration not stated)	inactive
CC(C)COc1ccc(C(=O)NNC(=O)CCC(=O)c2cccs2)cc1	inactive
O=C(CN1C(=O)NC2(CCCC2)C1=O)Nc1cc(C(F)(F)F)ccc1N1CCOCC1	inactive
Cc1cc(C)c(C)c(S(=O)(=O)N2CCN(C(=O)c3ccc4c(=O)n5c(nc4c3)CCC5)CC2)c1C	inactive
CCCCCCC(=O)Nc1nc(C)c(-c2csc(Nc3cc(Cl)ccc3OC)n2)s1	inactive
Cc1noc(/C=C/c2ccco2)c1S(=O)(=O)N1CCC(C(=O)Nc2ccc(Cl)cn2)CC1	5.8 µM (active)
COc1ccc(Cn2c(=S)[nH]c3cc(C(=O)NCCCN4CCOCC4)ccc3c2=O)cc1	inactive
COc1ccc(NS(=O)(=O)c2cc(NC(=O)C3CCCCC3)ccc2N2CCOCC2)cc1	20.6 µM (active)
CCC(C)(C)n1nnnc1C(c1ccccc1OC)N1CCSCC1 (configuration not stated)	inactive
CCC1(CC)NC(=O)N(CC(=O)OCC(=O)c2cc(C)c(C)cc2C)C1=O	inactive
O=C1/C(=C\c2cccnc2)CN(Cc2ccccc2)C/C1=C\c1cccnc1	3.66 µM (active)
CCn1c(NCCc2ccc(OC)c(OC)c2)nc2c1c(=O)n(C)c(=O)n2C	11.6 µM (active)
CCCCn1nc(C(=O)Nc2cccc(C(=O)NC3CC3)c2)c2ccccc2c1=O	13 µM (active)
CC(C)(C)OC(=O)C[C@@H]1C/C=C\C[C@@H](CC(=O)N[C@H](CO)Cc2ccccc2)C(=O)NCCOC1=O	inactive
O=C(c1cc(-c2ccc(Cl)s2)nc2ccccc12)N1CCOCC1	inactive
Cc1ccc(C)c(S(=O)(=O)N2CCN(C(=O)Nc3ccccc3)CC2)c1	inactive
COC(=O)[C@]1(C)N[C@H](CN(C)C(=O)c2ccc(C(C)(C)C)cc2)[C@@H]2C(=O)N(C)C(=O)[C@@H]21	inactive
CCCC(CNC(=O)COC(=O)C1=NNC(=O)CC1)c1ccc(Cl)cc1Cl (configuration not stated)	inactive

Compound	Potency
Cc1nc2ccccn2c(=O)c1NC(=O)c1cccs1	inactive
CC(C#N)(NC(=O)CN1CCN(S(=O)(=O)c2cc(C(F)(F)F)ccc2Cl)CC1)C1CC1 (configuration not stated)	inactive
COc1ccccc1NC(=O)COC(=O)CNC(=O)C1CCCCC1	inactive
COc1ccccc1C(=O)N1CC2(C)CC1CC(C)(C)C2 (configuration not stated)	inactive
Cc1ccc(OCC(O)CN2CCN(CC(O)COc3ccc(C)cc3Cl)CC2)c(Cl)c1 (configuration not stated)	inactive
COc1cccc(-c2nc(CS(=O)(=O)CC(=O)NCCc3ccc(OC)c(OC)c3)c(C)o2)c1	inactive
O=c1[nH]c(N2CCN(Cc3ccc4c(c3)OCO4)CC2)nc2c1CCCC2	inactive
COc1ccc(C)cc1NC(=O)CCC(=O)Nc1nnc(C(F)(F)F)s1	inactive
CC(C)(CNC(=O)c1ccc(Cl)c(S(=O)(=O)N2CCc3ccccc3C2)c1)N1CCOCC1	1.83 µM (active)
O=C(O)C1CCN(c2ccc([N+](=O)[O-])cc2[N+](=O)[O-])CC1	inactive
CCc1ccc(NC(=O)CSc2nnc(-c3cnccn3)n2Cc2ccco2)cc1	inactive
c1ccc(-c2oc3ncnc(N4CCOCC4)c3c2-c2ccccc2)cc1	inactive
CC(Oc1ccc(Cl)cc1Cl)C(=O)/C=C/N(C)C (configuration not stated)	inactive
CCN(CC)c1ccc(NC(=O)CN2CCN(c3ccccn3)CC2)cc1	inactive
O=C(CN(c1ccc2c(c1)OCCO2)S(=O)(=O)c1ccccc1)Nc1ccc2c(c1)OCO2	9.2 µM (active)
CCCn1c(C2CCCN2c2nc(-c3ccc(C)cc3)cs2)nc2cc(Cl)c(N3CCCCC3)cc21 (configuration not stated)	inactive
CC1(C)C[C@H]2C3=CCC4[C@@]5(C)CC[C@H](O)[C@](C)(CO)C5CC[C@@]4(C)[C@]3(C)C[C@@H](O)[C@@]2(CO)[C@@H](O)[C@@H]1O (some centres not stated)	inactive
CCCCCc1c(C)nc(N2CCN(Cc3ccc4c(c3)OCO4)CC2)[nH]c1=O	inactive
CCN1CCN(Cc2nc3c(c(=O)n(C)c(=O)n3C)n2CC(=O)c2ccccc2)CC1	inactive
N#CC1=C(SCc2ccccc2)NC(=O)C(C#N)C12CCCC2 (configuration not stated)	14.6 µM (active)
Cc1ccc(S(=O)(=O)Nc2nc(CN3CCOCC3)nc3sc(C)c(C)c23)cc1	inactive
CCC(=O)Nc1ccc(S(=O)(=O)NCC2CCCO2)cc1 (configuration not stated)	inactive
